PubChem BioAssay AID1159580 (chemical genetic matrix, 2015)
Screen size: about 5,500 compounds; about 2,000 (36%) were called active. Another 18% or so got no clear call; they are omitted. Rule as the data show it: active = normalized growth mostly below about 0.91 (no sharp cut-off); inconclusive = no clear call, values can overlap the other calls; inactive = mostly above about 0.92. This is one part of the list.

Test: chemical genetic growth profiling, strain panel (AID 1159580);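 also: tested at 20 µM; growth read once vehicle control cultures reached saturation at 30 °C; 1 = growth at the plate median or of vehicle wells; lower values mean less growth of the strain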
Details: growth OD
[1] = S. cerevisiae deletion strains, locus YDL101C, strain DUN1, active compounds read low
[2] = S. cerevisiae deletion strains, locus YHR030C, strain SLT2, active compounds read low

Measured: normalized growth

CC12NC(=O)NC1(C)NC(=O)N2 (configuration not stated)
inactive: S. cerevisiae deletion strains, locus YAL013W, strain DEP1, active compounds read low 1.04 | S. cerevisiae deletion strains, locus YBR229C, strain ROT2, active compounds read low 1.01 | S. cerevisiae deletion strains, locus YCL061C, strain MRC1, active compounds read low 1 | [1] 1.01 | S. cerevisiae deletion strains, locus YDL134C, strain PPH21, active compounds read low 1.02 | S. cerevisiae deletion strains, locus YDR150W, strain NUM1, active compounds read low 0.997 | S. cerevisiae deletion strains, locus YEL061C, strain CIN8, active compounds read low 1.03 | S. cerevisiae deletion strains, locus YGR078C, strain PAC10, active compounds read low 1.02 | S. cerevisiae deletion strains, locus YGR229C, strain SMI1, active compounds read low 1.01 | [2] 1.07 | S. cerevisiae deletion strains, locus YHR087W, strain rtc3, active compounds read low 1.01 | S. cerevisiae deletion strains, locus YJR043C, strain POL32, active compounds read low 1.01 | S. cerevisiae deletion strains, locus YJR075W, strain HOC1, active compounds read low 1.02 | S. cerevisiae deletion strains, locus YKL190W, strain CNB1, active compounds read low 1.03 | S. cerevisiae deletion strains, locus YLR039C, strain RIC1, active compounds read low 1.06 | S. cerevisiae deletion strains, locus YLR058C, strain SHM2 (second series), active compounds read low 1.02 | S. cerevisiae deletion strains, locus YLR085C, strain ARP6, active compounds read low 1.05 | S. cerevisiae deletion strains, locus YLR262C, strain YPT6, active compounds read low 1.04 | S. cerevisiae deletion strains, locus YML094W, strain GIM5, active compounds read low 1.04 | S. cerevisiae deletion strains, locus YMR219W, strain ESC1, active compounds read low 1.01 | S. cerevisiae deletion strains, locus YMR263W, strain SAP30, active compounds read low 1.01 | S. cerevisiae deletion strains, locus YMR307W, strain GAS1, active compounds read low 1.11 | S. cerevisiae deletion strains, locus YNL153C, strain GIM3, active compounds read low 1 | S. cerevisiae deletion strains, locus YNL298W, strain CLA4 (second series), active compounds read low 1.05 | S. cerevisiae deletion strains, locus YNL322C, strain KRE1, active compounds read low 1.01 | S. cerevisiae deletion strains, locus YNR030W, strain Alg12, active compounds read low 1.02 | S. cerevisiae deletion strains, locus YOL006C, strain TOP1, active compounds read low 1.09 | S. cerevisiae deletion strains, locus YPL055C, strain LGE1, active compounds read low 1.04 | S. cerevisiae deletion strains, locus YPL241C, strain CIN2, active compounds read low 1.05 | S. cerevisiae deletion strains, locus YPR135W, strain CTF4, active compounds read low 1.02 | S. cerevisiae strains, strain wild type, active compounds read low 1.01

ClC1=C(C=Nc2ccc(Cl)cc2)CSc2ccc(Cl)cc21
inactive: S. cerevisiae deletion strains, locus YAR019C, strain CDC15, active compounds read low 0.941 | S. cerevisiae deletion strains, locus YBL105C, strain PKC1, active compounds read low 0.926 | S. cerevisiae deletion strains, locus YBR135W, strain CKS1, active compounds read low 0.939 | S. cerevisiae deletion strains, locus YBR136W, strain MEC1, active compounds read low 0.926 | S. cerevisiae deletion strains, locus YBR160W, strain CDC28, active compounds read low 0.937 | S. cerevisiae deletion strains, locus YDL017W, strain CDC7, active compounds read low 0.933 | S. cerevisiae deletion strains, locus YDL028C, strain MPS1, active compounds read low 0.912 | [1] 0.945 | S. cerevisiae deletion strains, locus YDL108W, strain KIN28, active compounds read low 0.923 | S. cerevisiae deletion strains, locus YDL132W, strain cdc53, active compounds read low 0.936 | S. cerevisiae deletion strains, locus YDL214C, strain PRR2, active compounds read low 0.896 | S. cerevisiae deletion strains, locus YDR052C, strain DBF4, active compounds read low 0.943 | S. cerevisiae deletion strains, locus YDR054C, strain cdc34, active compounds read low 0.919 | S. cerevisiae deletion strains, locus YDR226W, strain ADK1, active compounds read low 0.914 | S. cerevisiae deletion strains, locus YDR477W, strain SNF1, active compounds read low 0.879 | S. cerevisiae deletion strains, locus YER123W, strain YCK3, active compounds read low 0.83 | S. cerevisiae deletion strains, locus YER133W, strain GLC7, active compounds read low 0.891 | S. cerevisiae deletion strains, locus YFL009W, strain cdc4, active compounds read low 0.924 | S. cerevisiae deletion strains, locus YFL029C, strain CAK1, active compounds read low 0.928 | S. cerevisiae deletion strains, locus YFR003C, strain YPI1, active compounds read low 0.94 | S. cerevisiae deletion strains, locus YFR019W, strain FAB1, active compounds read low 0.909 | S. cerevisiae deletion strains, locus YFR028C, strain CDC14, active compounds read low 0.935 | S. cerevisiae deletion strains, locus YGR040W, strain KSS1, active compounds read low 0.866 | S. cerevisiae deletion strains, locus YGR052W, strain FMP48, active compounds read low 0.905 | S. cerevisiae deletion strains, locus YGR092W, strain DBF2, active compounds read low 0.796 | S. cerevisiae deletion strains, locus YHR079C, strain IRE1, active compounds read low 0.862 | S. cerevisiae deletion strains, locus YHR082C, strain KSP1, active compounds read low 0.816 | S. cerevisiae deletion strains, locus YHR205W, strain SCH9, active compounds read low 0.812 | S. cerevisiae deletion strains, locus YIL147C, strain SLN1, active compounds read low 0.926 | S. cerevisiae deletion strains, locus YJL095W, strain BCK1, active compounds read low 0.881 | S. cerevisiae deletion strains, locus YJL128C, strain PBS2, active compounds read low 0.903 | S. cerevisiae deletion strains, locus YJL157C, strain FAR1, active compounds read low 0.886 | S. cerevisiae deletion strains, locus YJR016C, strain ILV3, active compounds read low 0.936 | S. cerevisiae deletion strains, locus YJR066W, strain TOR1 (second series), active compounds read low 0.91 | S. cerevisiae deletion strains, locus YJR066W, strain TOR1, active compounds read low 0.815 | S. cerevisiae deletion strains, locus YKL048C, strain ELM1, active compounds read low 0.941 | S. cerevisiae deletion strains, locus YKL067W, strain YNK1, active compounds read low 0.902 | S. cerevisiae deletion strains, locus YKL101W, strain HSL1, active compounds read low 0.893 | S. cerevisiae deletion strains, locus YKL193C, strain SDS22, active compounds read low 0.932 | S. cerevisiae deletion strains, locus YKL203C, strain TOR2, active compounds read low 0.884 | S. cerevisiae deletion strains, locus YLR133W, strain CKI1, active compounds read low 0.869 | S. cerevisiae deletion strains, locus YLR403W, strain SFP1, active compounds read low 0.836 | S. cerevisiae deletion strains, locus YML070W, strain DAK1, active compounds read low 0.89 | S. cerevisiae deletion strains, locus YMR001C, strain CDC5, active compounds read low 0.927 | S. cerevisiae deletion strains, locus YMR205C, strain PFK2 (second series), active compounds read low 0.904 | S. cerevisiae deletion strains, locus YMR277W, strain FCP1, active compounds read low 0.933 | S. cerevisiae deletion strains, locus YNL006W, strain LST8, active compounds read low 0.928 | S. cerevisiae deletion strains, locus YNL020C, strain ARK1, active compounds read low 0.883 | S. cerevisiae deletion strains, locus YNL161W, strain CBK1, active compounds read low 0.929 | S. cerevisiae deletion strains, locus YNL183C, strain NPR1, active compounds read low 0.841 | S. cerevisiae deletion strains, locus YNL207W, strain RIO2, active compounds read low 0.926 | S. cerevisiae deletion strains, locus YNL222W, strain SSU72, active compounds read low 0.947 | S. cerevisiae deletion strains, locus YNL307C, strain MCK1 (second series), active compounds read low 0.861 | S. cerevisiae deletion strains, locus YOL078W, strain AVO1, active compounds read low 0.937 | S. cerevisiae deletion strains, locus YOL136C, strain PFK27, active compounds read low 0.886 | S. cerevisiae deletion strains, locus YOR061W, strain CKA2, active compounds read low 0.843 | S. cerevisiae deletion strains, locus YOR119C, strain RIO1, active compounds read low 0.848 | S. cerevisiae deletion strains, locus YOR231W, strain MKK1, active compounds read low 0.924 | S. cerevisiae deletion strains, locus YOR329C, strain SCD5, active compounds read low 0.93 | S. cerevisiae deletion strains, locus YPL031C, strain PHO85, active compounds read low 0.87 | S. cerevisiae deletion strains, locus YPL153C, strain RAD53, active compounds read low 0.904 | S. cerevisiae deletion strains, locus YPL204W, strain HRR25, active compounds read low 0.893 | S. cerevisiae deletion strains, locus YPL209C, strain IPL1, active compounds read low 0.932 | S. cerevisiae deletion strains, locus YPR025C, strain CCL1, active compounds read low 0.935 | S. cerevisiae deletion strains, locus YPR106W, strain ISR1, active compounds read low 0.922 | S. cerevisiae deletion strains, locus YPR111W, strain DBF20, active compounds read low 0.923 | S. cerevisiae deletion strains, strain NNK1, active compounds read low 0.923 | S. cerevisiae deletion strains, strain TSCII, active compounds read low 0.93
active: [2] 0.74 | S. cerevisiae deletion strains, locus YLR113W, strain HOG1, active compounds read low 0.808 | S. cerevisiae deletion strains, locus YPL256C, strain CLN2, active compounds read low 0.843
